Assay [1] can be described thus: yeast TOR pathway RPL19A-GFP modulators, primary screen, cell-based, S. cerevisiae, multiplex flow cytometry (AID 1862; in the data active means percent of DMSO control GFP below about 86%;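 further: lower values mimic rapamycin by blocking the RPL19A rise seen in DMSO cells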). The settings on record: S. cerevisiae RPL19A-GFP strain, flow cytometry fluorescence, 3 h; at 10 µM; stronger effect = lower value. For orientation: In flow cytometry, cells or beads pass a laser one at a time.
Assay [2] can be described thus: modulators of MEP2-GFP levels in yeast, primary screen, S. cerevisiae, multiplex flow cytometry (AID 1867;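 active means GFP response, as percent of the DMSO control, above the screen-wide mean plus 3 SD, about 139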;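 further: median GFP channel fluorescence of barcode-gated MEP2-GFP cells measured by flow cytometry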). As to conditions: S. cerevisiae MEP2-GFP strain, 3 h, at 10 µM, stronger effect = higher value, 100% means same as DMSO wells.
Assay [3] is described as follows: modulators of CIT2-GFP expression in yeast, primary screen, S. cerevisiae, GFP fusion, multiplex flow cytometry (AID 1870;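 active means percent response above a set limit, the screen-wide mean plus 3 SD, cut at about 130% in these data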;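 further: barcoded CIT2-GFP strain pooled with four other GFP strains with rapamycin as positive control; median GFP fluorescence per well over plate mean of DMSO wells so 100% = DMSO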). The settings on record: 3 h, at 10 µM, stronger effect = higher value.
Assay [4] in a line: modulators of LAP4-GFP expression in yeast, primary screen, S. cerevisiae, multiplex flow cytometry (AID 1873;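 active means GFP signal, as percent of the solvent control, above the screen mean plus 3 SD, about 149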). As to conditions: 3 h, at 10 µM, stronger effect = higher value.
Assay [5] is described as follows: modulators of AGP1-GFP expression in yeast TOR pathway, primary screen, cell-based, multiplex flow cytometry, S. cerevisiae (AID 1887;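 active means GFP signal above the screen-wide mean plus 3 SD, that is over about 124.5% of the solvent control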;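 further: AGP1-GFP fusion strain of S. cerevisiae within a five-strain barcoded multiplex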). As to conditions: 3 h, at 10 µM, stronger effect = higher value.
Assay [6] in a line: inhibitors of CD8+ T cell-vesicle binding, pilot screen, LFA-1/ICAM-1 modulator project, MLPCN validation set, flow cytometry (AID 2523;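 active means response below a set limit, under 55% cells CD8-positive and vesicle-bound, and CD8 cells' 90th-percentile brightness under 279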;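 on vesicle binding response: mean PE anti-B7-1 fluorescence of CD8+ cells relative to row control; 100% = QL9-loaded vesicles with DMSO vehicle in the same plate row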). As to conditions: 2C mouse CD8+ T cells, at 7 µM, stronger effect = lower value; double positive events: measured here: CD8+/vesicle+ event percentage.
Assay [7] concerns the target Integrin beta-1 (Homo sapiens) + Integrin alpha-4 (Homo sapiens) (UniProt P13612+P05556). Briefly: inhibition of HUTS-21 binding to VLA-4, pilot screen, VLA-4 allosteric modulator project, U937 cells, HUTS-21 mAb, flow cytometry, validation set (AID 2674;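 active means inhibition above 50%, about 3 SD of the validation set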;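 further: antibody binding induced by the VLA-4 ligand LDV present at three times its Kd; 0% = LDV ligand with antibody and no compound and 100% = antibody without LDV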). The settings on record: HUTS-21 LIBS mAb binding, at 6.7 µM, stronger effect = higher value, binding induced by LDV ligand.
Assay [8] is described as follows: superoxide lowering in aged yeast cells, pilot screen, validation compound set (AID 2706;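 active means superoxide response below 65% of plate, a cut near 3 SD across the whole screen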;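 further: yeast exposed to compound for one week at 30 degrees C before staining; 100% = mean of all compound wells on the same plate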). The settings on record: S. cerevisiae aging, superoxide DHE fluorescence; at 10 µM; stronger effect = lower value.
The target of assay [9] is Beta-adrenergic receptor kinase 1 (Homo sapiens) (UniProt P25098). Briefly: GRK2 binders displacing RNA aptamer, biochemical, validation, human GRK2, bead flow cytometry (AID 488806;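 active means aptamer binding inhibition above 30%, about 3 SD of noise from non-fluorescent compounds; inactive means inhibition at or below 30%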). The settings on record: bead-bound GRK2, FAM-aptamer displacement, at 10 µM, stronger effect = higher value.
Chain of Beta-adrenergic receptor kinase 1 (Homo sapiens) (P25098 whole entry, looked up): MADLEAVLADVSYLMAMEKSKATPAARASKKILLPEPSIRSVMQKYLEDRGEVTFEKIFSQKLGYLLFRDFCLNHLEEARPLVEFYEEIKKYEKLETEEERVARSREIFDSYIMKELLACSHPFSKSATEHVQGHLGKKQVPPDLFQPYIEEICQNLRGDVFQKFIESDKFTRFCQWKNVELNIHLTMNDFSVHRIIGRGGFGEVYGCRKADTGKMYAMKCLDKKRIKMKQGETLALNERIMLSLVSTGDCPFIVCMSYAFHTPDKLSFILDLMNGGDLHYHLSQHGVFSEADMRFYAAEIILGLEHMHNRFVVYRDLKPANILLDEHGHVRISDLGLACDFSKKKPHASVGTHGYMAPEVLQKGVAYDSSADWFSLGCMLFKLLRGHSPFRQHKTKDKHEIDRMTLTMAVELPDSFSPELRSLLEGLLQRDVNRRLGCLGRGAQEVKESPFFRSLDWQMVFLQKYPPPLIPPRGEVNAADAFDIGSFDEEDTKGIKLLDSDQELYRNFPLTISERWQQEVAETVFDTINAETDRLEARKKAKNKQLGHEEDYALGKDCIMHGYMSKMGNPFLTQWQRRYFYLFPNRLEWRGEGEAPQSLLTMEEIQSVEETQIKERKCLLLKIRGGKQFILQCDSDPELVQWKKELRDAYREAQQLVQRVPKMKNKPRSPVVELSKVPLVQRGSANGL
The target in assay [10] is Beta-2 adrenergic receptor (Homo sapiens) (UniProt P07550). Briefly: beta2AR agonists driving receptor internalization, pilot screen, cell-based, FAP fluorogen, flow cytometry, validation set (AID 504459;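 active means percent response above 42, roughly 3 SD of non-fluorescent test compounds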;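 further: agonist-driven loss of surface beta2AR via internalization measured by FAP dye flow cytometry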). The settings on record: Am2.2-beta2AR cells, FAP surface receptor flow cytometry; at 10 µM; stronger effect = higher value.
Chain of Beta-2 adrenergic receptor (Homo sapiens) (P07550 whole entry, looked up): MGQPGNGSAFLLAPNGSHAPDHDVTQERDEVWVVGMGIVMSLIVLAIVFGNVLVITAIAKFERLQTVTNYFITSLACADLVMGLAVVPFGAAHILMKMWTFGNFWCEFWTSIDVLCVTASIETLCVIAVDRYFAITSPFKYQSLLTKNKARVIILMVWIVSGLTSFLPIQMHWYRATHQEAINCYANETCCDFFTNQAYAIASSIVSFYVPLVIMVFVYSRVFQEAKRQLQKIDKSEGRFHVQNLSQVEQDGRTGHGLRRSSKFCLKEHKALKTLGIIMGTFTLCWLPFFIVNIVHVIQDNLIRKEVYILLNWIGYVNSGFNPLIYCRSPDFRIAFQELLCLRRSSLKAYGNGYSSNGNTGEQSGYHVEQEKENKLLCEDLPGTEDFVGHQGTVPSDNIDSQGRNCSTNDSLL
The target of assay [11] is AP-2 complex subunit beta (Homo sapiens) (UniProt P63010). Briefly: inhibitors of arrestin peptide binding to AP2, pilot screen, biochemical, validation set, GST-AP2 beads, flow cytometry (AID 504541;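 active means inhibition above 54%, about 3 SD of non-fluorescent compounds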;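 further: AP2 carries R879A mutation and is captured from E. coli lysate; bead-bound FITC arrestin peptide fluorescence measuring arrestin peptide binding to AP2; 0% = DMSO wells and 100% = excess unlabeled arrestin peptide control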). The settings on record: FITC arrestin peptide, at 10 µM, stronger effect = higher value, AP2 beta2 appendage fragment, R879A mutant.
Chain of AP-2 complex subunit beta (Homo sapiens) (P63010 whole entry, looked up, the tested form may be a part, one chain of several): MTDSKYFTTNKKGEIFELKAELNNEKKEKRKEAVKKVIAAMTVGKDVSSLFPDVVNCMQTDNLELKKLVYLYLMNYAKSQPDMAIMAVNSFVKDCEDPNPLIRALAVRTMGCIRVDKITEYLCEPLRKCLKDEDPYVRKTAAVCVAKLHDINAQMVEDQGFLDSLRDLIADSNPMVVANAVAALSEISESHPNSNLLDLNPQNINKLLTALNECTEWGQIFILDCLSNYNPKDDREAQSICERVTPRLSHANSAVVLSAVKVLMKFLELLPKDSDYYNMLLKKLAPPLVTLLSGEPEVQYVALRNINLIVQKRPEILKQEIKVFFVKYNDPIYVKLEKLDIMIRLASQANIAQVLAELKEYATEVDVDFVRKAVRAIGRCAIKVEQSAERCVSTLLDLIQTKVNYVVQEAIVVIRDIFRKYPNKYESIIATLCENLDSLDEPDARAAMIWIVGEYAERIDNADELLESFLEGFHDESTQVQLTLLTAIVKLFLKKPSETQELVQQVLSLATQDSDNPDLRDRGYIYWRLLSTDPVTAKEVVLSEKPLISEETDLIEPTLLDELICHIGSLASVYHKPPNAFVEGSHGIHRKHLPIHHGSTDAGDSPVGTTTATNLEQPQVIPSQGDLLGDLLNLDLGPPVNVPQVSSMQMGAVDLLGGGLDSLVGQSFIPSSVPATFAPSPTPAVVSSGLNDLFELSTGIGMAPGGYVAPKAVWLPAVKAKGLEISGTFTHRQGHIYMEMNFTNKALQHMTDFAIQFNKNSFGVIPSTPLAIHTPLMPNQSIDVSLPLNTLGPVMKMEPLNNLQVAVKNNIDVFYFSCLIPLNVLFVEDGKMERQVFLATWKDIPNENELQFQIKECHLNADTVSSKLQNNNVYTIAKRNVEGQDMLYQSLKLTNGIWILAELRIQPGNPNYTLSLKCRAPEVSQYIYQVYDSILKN
The nature of assay [12]: yeast V-ATPase proton transport modulators, S. cerevisiae, pHLuorin, HTS validation (AID 504600; in the data active means response above about 15%;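 further: plate controls were DMSO for no effect and reference compound for full effect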). The settings on record: S. cerevisiae pHLuorin cytosolic pH, at 10 µM, stronger effect = higher value.
Assay [13] concerns anti-desmoglein-3 scFv antibody binding to human DSG3. Briefly: inhibitors of anti-DSG3 scFv binding to DSG3, pilot screen, biochemical, validation compound set, bead-based, flow cytometry (AID 588368;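 active means binding below the plate cutoff, the plate median minus 3 SD, with a reading above zero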;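 further: signal is the median channel fluorescence of bead-bound GFP antibody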). As to conditions: Protein G beads, DSG3-Fc, scFv-GFP binding, at 10 µM, stronger effect = lower value.
The nature of assay [14]: inhibitors of fungal efflux pumps CDR1, CDR2, MDR1, pilot screen, validation compound set, multiplex, phenotypic (AID 588506;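 active means efflux inhibition above 0.42, the validation set average plus 4 SD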;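 further: Nile Red retained in cells so higher fluorescence means more efflux inhibition; 0 = negative control wells and 1 = enniatin B 25 µM full block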). As to conditions: S. cerevisiae pump-expressing triplex, Nile Red efflux flow cytometry; at 10 µM; stronger effect = higher value; the pumps come from Candida albicans.
In assay [15] the target is ATP-binding cassette sub-family B member 6 (Homo sapiens) (UniProt Q9NP58). Briefly: ABCB6 transporter inhibitors, pilot screen, K562-ABCB6 cells, flow cytometry, validation set (AID 588550;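 active means inhibition above the screen-wide mean plus 3 SD, about 51%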;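 further: 0% = DMSO wells and 100% = benzethonium chloride 70 µM positive control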). As to conditions: K562-ABCB6 porphyrin accumulation, 1 h, at 10 µM, stronger effect = higher value.
Chain of ATP-binding cassette sub-family B member 6 (Homo sapiens) (Q9NP58 whole entry, looked up): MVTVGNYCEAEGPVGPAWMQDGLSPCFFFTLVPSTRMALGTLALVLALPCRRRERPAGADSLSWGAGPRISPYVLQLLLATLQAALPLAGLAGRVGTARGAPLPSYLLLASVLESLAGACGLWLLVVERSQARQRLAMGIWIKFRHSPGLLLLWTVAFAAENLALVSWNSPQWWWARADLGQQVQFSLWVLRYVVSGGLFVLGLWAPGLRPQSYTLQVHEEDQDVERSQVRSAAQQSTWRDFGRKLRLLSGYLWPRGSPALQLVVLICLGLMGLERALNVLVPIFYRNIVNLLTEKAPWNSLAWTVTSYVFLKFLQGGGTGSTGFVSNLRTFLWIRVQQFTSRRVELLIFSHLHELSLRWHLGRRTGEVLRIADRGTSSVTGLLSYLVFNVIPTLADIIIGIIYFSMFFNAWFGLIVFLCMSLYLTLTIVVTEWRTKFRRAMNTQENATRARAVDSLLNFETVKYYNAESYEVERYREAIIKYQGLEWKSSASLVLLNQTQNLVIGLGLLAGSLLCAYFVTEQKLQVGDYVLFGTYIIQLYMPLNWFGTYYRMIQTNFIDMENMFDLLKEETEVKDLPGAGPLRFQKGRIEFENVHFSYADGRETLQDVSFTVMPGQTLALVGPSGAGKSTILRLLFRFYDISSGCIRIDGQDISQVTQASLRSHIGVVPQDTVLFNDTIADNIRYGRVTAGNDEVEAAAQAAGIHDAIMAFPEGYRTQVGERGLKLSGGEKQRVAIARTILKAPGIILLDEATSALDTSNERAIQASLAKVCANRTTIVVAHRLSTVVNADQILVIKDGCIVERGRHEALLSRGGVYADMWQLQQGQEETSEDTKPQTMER
Assay [16] can be described thus: promoters of myeloid differentiation in arrested cells, primary screen, cell-based, GFP/MAC1 double positive, flow cytometry, validation set (AID 588685).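 Further: compound exposure lasts four days before antibody staining and flow analysis; 0% = DMSO wells and 100% = 5 µM fulvestrant positive control.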 The settings on record: ER-HoxA9 marrow cells, stronger effect = higher value, normalized: vehicle 0, fulvestrant 100.

Records with an inconclusive call do not appear. The source made the active and inactive calls.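 How the source made its calls, unless noted: active means differentiation response of at least 50%, scaled between solvent and reference control, from cells with both markers; inactive means the rest.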

As usually defined, the inhibition is the change of the read-out against control, counted positive when it falls.

Chain of Integrin beta-1 (Homo sapiens) + Integrin alpha-4 (Homo sapiens) (P05556 whole entry, looked up): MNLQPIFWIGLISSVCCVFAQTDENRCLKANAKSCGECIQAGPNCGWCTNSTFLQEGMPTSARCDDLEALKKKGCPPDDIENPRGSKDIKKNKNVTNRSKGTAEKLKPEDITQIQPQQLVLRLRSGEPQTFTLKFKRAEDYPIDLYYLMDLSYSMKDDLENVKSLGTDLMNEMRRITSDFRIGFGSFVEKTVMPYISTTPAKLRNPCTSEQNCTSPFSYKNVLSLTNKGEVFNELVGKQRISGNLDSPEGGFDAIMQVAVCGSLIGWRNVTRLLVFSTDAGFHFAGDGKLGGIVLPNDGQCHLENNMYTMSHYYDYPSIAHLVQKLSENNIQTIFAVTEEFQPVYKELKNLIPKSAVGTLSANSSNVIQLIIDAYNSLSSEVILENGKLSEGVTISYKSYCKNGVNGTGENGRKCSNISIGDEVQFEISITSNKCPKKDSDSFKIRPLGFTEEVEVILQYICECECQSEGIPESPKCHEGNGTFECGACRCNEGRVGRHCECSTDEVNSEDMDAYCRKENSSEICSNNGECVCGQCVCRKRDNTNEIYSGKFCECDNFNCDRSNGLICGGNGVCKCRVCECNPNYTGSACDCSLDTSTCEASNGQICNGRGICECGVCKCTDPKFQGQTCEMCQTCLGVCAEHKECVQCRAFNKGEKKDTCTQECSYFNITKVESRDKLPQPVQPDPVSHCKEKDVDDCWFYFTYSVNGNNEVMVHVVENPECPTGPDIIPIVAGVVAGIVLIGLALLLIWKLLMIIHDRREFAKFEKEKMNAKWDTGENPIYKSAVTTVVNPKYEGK
Chain of Integrin beta-1 (Homo sapiens) + Integrin alpha-4 (Homo sapiens) (P13612 whole entry, looked up): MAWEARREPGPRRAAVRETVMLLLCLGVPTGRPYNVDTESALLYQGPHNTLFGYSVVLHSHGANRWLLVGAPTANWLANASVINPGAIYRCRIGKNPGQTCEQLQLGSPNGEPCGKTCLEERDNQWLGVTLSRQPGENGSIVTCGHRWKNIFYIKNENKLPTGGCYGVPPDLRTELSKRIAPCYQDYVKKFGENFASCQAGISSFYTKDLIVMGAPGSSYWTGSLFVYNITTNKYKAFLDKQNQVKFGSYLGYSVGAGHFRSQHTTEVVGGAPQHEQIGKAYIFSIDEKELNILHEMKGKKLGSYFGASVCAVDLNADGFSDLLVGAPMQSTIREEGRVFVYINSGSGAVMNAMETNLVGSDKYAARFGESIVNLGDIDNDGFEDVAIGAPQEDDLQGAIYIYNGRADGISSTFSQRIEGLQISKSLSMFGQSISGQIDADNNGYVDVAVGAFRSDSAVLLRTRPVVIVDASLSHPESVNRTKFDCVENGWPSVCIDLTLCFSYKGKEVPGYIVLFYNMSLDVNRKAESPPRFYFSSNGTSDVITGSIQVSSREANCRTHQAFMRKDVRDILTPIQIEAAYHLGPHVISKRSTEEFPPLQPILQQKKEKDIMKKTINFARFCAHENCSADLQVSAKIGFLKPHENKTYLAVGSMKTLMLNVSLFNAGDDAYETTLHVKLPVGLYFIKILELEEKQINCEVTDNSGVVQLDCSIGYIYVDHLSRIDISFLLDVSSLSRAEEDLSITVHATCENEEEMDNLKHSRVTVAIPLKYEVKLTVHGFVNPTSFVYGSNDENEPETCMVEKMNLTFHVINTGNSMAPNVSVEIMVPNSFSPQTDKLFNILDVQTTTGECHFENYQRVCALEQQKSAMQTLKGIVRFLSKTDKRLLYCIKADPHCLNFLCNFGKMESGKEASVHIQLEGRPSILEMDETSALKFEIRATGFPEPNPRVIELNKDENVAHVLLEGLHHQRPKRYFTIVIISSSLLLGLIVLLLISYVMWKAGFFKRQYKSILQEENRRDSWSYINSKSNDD

For the compound `CCOC(=O)C1=C(C)N[C@@]2(O)c3ccccc3C(=O)[C@@]12O`, in assay [1], the percent of DMSO control GFP was 102% (inactive). In addition, the GFP response vs DMSO in assay [2] is 106% (inactive); in assay [4], 92.2% (inactive). Besides, the percent response of DMSO control in assay [3] was 106% (inactive). Further, the GFP response, % of DMSO in assay [5] is 98.5% (inactive). This compound registered a double positive events in assay [6] of 65.1%. Moreover, the vesicle binding response in assay [6] is 254% (inactive). In addition, the inhibition in assay [7] was -7.25% (inactive); in assay [11], 12.9% (inactive); in assay [15] it was 6% (inactive). The superoxide response (% of plate) in assay [8] is 96.8% (inactive). Besides, the aptamer binding inhibition in [9] was 1% (inactive). In addition, the response is -1.07% (inactive) in [10] and 13% (inactive) in assay [12]. In [13], the binding (% of control) is 99.3% (inactive). The efflux inhibition (fraction of control) in assay [14] is -0.21 (inactive). Further, the differentiation response in assay [16] is -21.6% (inactive).

On to `CCOCC(=O)Nc1nc2ccccc2s1`, for which the percent of DMSO control GFP in assay [1] is 92.4% (inactive). Further, the GFP response vs DMSO is 125% (inactive) in assay [2] and 80.9% (inactive) in assay [4]. In [3], the percent response of DMSO control is 101% (inactive). Besides, the GFP response, % of DMSO in assay [5] was 94.2% (inactive). The compound further returned a double positive events in [6] of 65.7%. Further, in assay [6], the vesicle binding response was 149% (inactive). Also, the results for the inhibition in assay [7], in [11] and in assay [15] were 2.58% (inactive), -1.47% (inactive) and 12% (inactive), respectively. Further, the superoxide response (% of plate) in assay [8] was 95.4% (inactive). For the same compound, in [9], the aptamer binding inhibition was 6% (inactive). For the same compound, the response was -8.15% (inactive) in assay [10] and 3.42% (inactive) in assay [12]. The binding (% of control) in assay [13] is 105% (inactive). Moreover, the efflux inhibition (fraction of control) in assay [14] was 0.23 (inactive). The differentiation response in assay [16] was -0.82% (inactive).

As for `O=C(CN1C(=O)c2ccccc2S1(=O)=O)Nc1ccccc1`, the percent of DMSO control GFP in assay [1] was 95.5% (inactive). For the same compound, the GFP response vs DMSO in [2] was 126% (inactive); in [4], 84.2% (inactive). Besides, the percent response of DMSO control in assay [3] is 112% (inactive). Besides, in assay [5], the GFP response, % of DMSO is 92.8% (inactive). This compound also registered a double positive events in assay [6] of 67.7%. Besides, in [6], the vesicle binding response was 180% (inactive). The values for the inhibition in assay [7], in [11] and in assay [15] were -72.1% (inactive), 7.49% (inactive) and 5% (inactive), respectively. In addition, the superoxide response (% of plate) in assay [8] is 98.5% (inactive). The aptamer binding inhibition in assay [9] was 0% (inactive). In addition, the response in assay [10] was -2.34% (inactive); in assay [12] it was -1.17% (inactive). Further, the binding (% of control) in assay [13] is 99% (inactive). Also, the efflux inhibition (fraction of control) in assay [14] was -0.31 (inactive). The differentiation response in assay [16] is 10.6% (inactive).

Take `O=c1cc(CN2CCN(c3cccc(Cl)c3)CC2)c2cc(O)c(-c3ccccc3)cc2o1`: the percent of DMSO control GFP in assay [1] is 93% (inactive). Besides, the GFP response vs DMSO in [2] is 133% (inactive); in [4], 83.1% (inactive). The percent response of DMSO control in assay [3] is 102% (inactive). For the same compound, the GFP response, % of DMSO in [5] is 92.8% (inactive). In [6], this compound gave a double positive events of 69.1%. Moreover, in assay [6], the vesicle binding response was 265% (inactive). Also, the inhibition was 0.64% (inactive) in [7], -0.51% (inactive) in [11] and 11% (inactive) in [15]. Further, in assay [8], the superoxide response (% of plate) was 113% (inactive). In addition, the aptamer binding inhibition in [9] is 0% (inactive). For the same compound, the results for the response in [10] and in assay [12] were 6.6% (inactive) and -1.13% (inactive), respectively. In assay [13], the binding (% of control) was 97.8% (inactive). The efflux inhibition (fraction of control) in assay [14] is -0.02 (inactive). Besides, the differentiation response in [16] is -12.3% (inactive).

Regarding `Cc1cccc(C(=O)c2cccc(C)c2)c1`, in assay [1], the percent of DMSO control GFP is 105% (inactive). Also, the GFP response vs DMSO in assay [2] is 103% (inactive); in assay [4], 105% (inactive). For the same compound, the percent response of DMSO control in assay [3] is 109% (inactive). In addition, in assay [5], the GFP response, % of DMSO was 105% (inactive). The double positive events in assay [6] was 56%. Also, the vesicle binding response in assay [6] was 45.4% (inactive). Further, the values for the inhibition in [7], in assay [11] and in [15] were 12% (inactive), -6.55% (inactive) and 1% (inactive), respectively. Further, the superoxide response (% of plate) in [8] is 104% (inactive). Moreover, the aptamer binding inhibition in assay [9] is 0% (inactive). In addition, the response in [10] is -8.97% (inactive); in assay [12] it was 1.1% (inactive). Moreover, the binding (% of control) in [13] is 98.7% (inactive). Besides, the efflux inhibition (fraction of control) in [14] was -0.17 (inactive). In assay [16], the differentiation response is -7.57% (inactive).

For the origin of these results see PubChem BioAssay.
